gsp ag – qHTS for Agonist of gsp, the Etiologic Mutation Responsible for Fibrous Dysplasia/McCune-Albright Syndrome: qHTS. Potency, µM (top dose mostly 76.9 µM), most hits filed as activators. actives 0.13% (n = 340,000). AID 624287, 2012. gsp mutant cells, cAMP HTRF, 30 min; active = well fitted activation curve with a large enough effect; inconclusive = small, poorly fitted or top-dose-only effect, or another doubt; inactive = no such curve, though single readings can be large or run the other way; cell line not stated here;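 also: phosphodiesterase inhibitor Ro 20-1724 added with compounds to block cAMP breakdown; nearly all actives have a fitted effect of over 60% in size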
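Cells in DMEM/10% FBS with G418 were pretreated with compounds in DMSO plus […] (300 uM stock) for 30 min at 37C. cAMP was measured by HTRF (cAMP-d2 plus anti-cAMP antibody-K) after 30 min at room temperature.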
FUS yeast rescue – qHTS for Suppressors of FUS Proteinopathy: Primary screen using FUS-linked yeast assay; S. cerevisiae FUS-expressing, growth rescue, OD600, 24 h; Potency, µM (series often up to 76.6 µM), most hits filed as activators; actives 0.24% (n = 390,000); also: nearly all actives have a fitted effect of over 55% in size
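Yeast expressing FUS under galactose induction, OD 0.005 in 2% galactose medium; compounds in a dilution series, 24 h at 30C. Growth rescue by absorbance at 600 nm; CP55940 positive control, DMSO negative.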
Mito fusion act – qHTS Assay for Small Molecule Inhibitors of Mitochondrial Division or Activators of Mitochondrial Fusion; S. cerevisiae fusion-defective mutant growth rescue, CellTiterGlo 48 h; Potency, µM (series often up to 46.1 µM), hits mostly activators; actives 0.23% (n = 320,000); also: nearly all actives have a fitted effect of over 45% in size
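Temperature-sensitive fusion-defective S. cerevisiae (e.g. fzo1-1, mgm1-5) were grown with compound in YPEG medium (3% ethanol, 3% glycerol) for 48 hours at 37C. Growth rescue was measured as viability by CellTiterGlo luminescence after 10 minutes at ambient.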
gsp antag – qHTS for Antagonists of gsp, the Etiologic Mutation Responsible for Fibrous Dysplasia/McCune-Albright Syndrome: qHTS | gsp-mutant cells, cAMP HTRF, 30 min | Potency, µM (highest dose often 76.9 µM), actives largely listed as inhibitors | actives 0.4% (n = 340,000) | AID 624288, 2012; calls by dose curve; cell line not stated here;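 also: intracellular cAMP measured with PDE inhibitor Ro 20-1724 present during compound exposure; nearly all actives have a fitted effect of over 65% in size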
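Cells in G418 medium, seeded 16-24 h, 37C; buffer exchange to DPBS + 1 mM CaCl2, 0.5 mM MgCl2, 0.05% BSA; cpds in DMSO + […] (300 uM stock), 30 min 37C; HTRF cAMP detection.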
12-LOX inh – Primary qHTS assay for inhibitors of human arachidonate 12S-lipoxygenase (ALOX12): Round 2; Polyunsaturated fatty acid lipoxygenase ALOX12 (Homo sapiens), P18054; purified 12hLO, xylenol orange hydroperoxide absorbance; Potency, µM (highest dose often 108 µM), most hits filed as inhibitors; actives 1.1% (n = 580,000); AID 1671190, 2021
Target sequence (P18054 whole entry, looked up): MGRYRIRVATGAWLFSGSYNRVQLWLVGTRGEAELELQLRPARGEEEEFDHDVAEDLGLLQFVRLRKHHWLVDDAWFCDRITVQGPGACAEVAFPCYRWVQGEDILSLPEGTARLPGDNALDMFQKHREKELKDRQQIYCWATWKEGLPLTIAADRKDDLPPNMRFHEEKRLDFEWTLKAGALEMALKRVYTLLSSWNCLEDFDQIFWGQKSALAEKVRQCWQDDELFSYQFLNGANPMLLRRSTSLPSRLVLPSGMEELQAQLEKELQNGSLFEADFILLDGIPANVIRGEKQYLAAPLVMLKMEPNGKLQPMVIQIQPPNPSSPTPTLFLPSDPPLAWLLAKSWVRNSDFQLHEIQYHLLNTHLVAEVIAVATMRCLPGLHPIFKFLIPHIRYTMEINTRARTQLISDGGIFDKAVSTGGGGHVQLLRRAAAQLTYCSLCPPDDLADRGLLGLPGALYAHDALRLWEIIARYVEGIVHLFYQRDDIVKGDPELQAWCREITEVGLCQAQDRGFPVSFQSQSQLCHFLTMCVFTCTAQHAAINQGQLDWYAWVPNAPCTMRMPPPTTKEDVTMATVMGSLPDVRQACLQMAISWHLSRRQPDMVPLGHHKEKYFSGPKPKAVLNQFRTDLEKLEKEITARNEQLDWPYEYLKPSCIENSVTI
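Purified human 12hLO at 150 nM in 25 mM Hepes, 0.01% Triton X-100, pH 7.0, preincubated 15 min at room temperature with compound. Reaction started with 40 uM arachidonic acid, 30 min at room temperature. Hydroperoxide measured by Fe-xylenol orange, 573/405 nm absorbance ratio.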
Numbers stand for hits; - = inactive; ? = inconclusive; . = not tested or not shown; [ ] = another dose, or the depositor's remark. Hits are enriched below; roughly 1.6% of the tested compounds scored in any of these assays. Unless noted, calls follow the shape of the dose curve; as a rule, active = well fitted curve in the direction sought with a large enough effect; inconclusive = small, poorly fitted or top-dose-only effect, or another doubt; inactive = no such curve, though single readings can be large; an effect the other way counts as inactive or inconclusive.

SMILES	gsp ag	FUS yeast rescue	Mito fusion act	gsp antag	12-LOX inh
COc1ccc2oc(=O)c(-c3csc(Nc4cccc(O)c4)n3)cc2c1	-	?	15.8µM	?	-
C=CCOc1ccc(/C(O)=C2\C(=O)C(=O)N(CCOC)C2c2cccnc2)cc1 (stereo not given)	?	-	-	-	40µM
Brc1ccc(N/N=C(/N=Nc2nn[nH]n2)c2ccccc2)cc1	-	-	-	22µM	?
Cc1[nH]c(=S)sc1Cc1ccc(Cl)c(Cl)c1	.	.	-	.	32µM
C[C@H](C(=O)N1CCCC1)[C@@H]1CC[C@@]2(C)Cc3sc(-c4ccsc4)nc3[C@@H](C)[C@@H]2[C@H]1O	.	.	.	.	-
CN1CCN(C(=O)CCC(=O)O)CC1	?	-	-	-	-
N#Cc1c(/N=C/c2ccco2)sc2c1CCC2	-	-	-	-	-
Cc1oc2c(cc(NS(=O)(=O)c3ccc(Cl)cc3)c3ccccc32)c1C(=O)O	?	-	-	-	40µM
Cc1nc(NC(=O)c2ccccc2)sc1-c1csc(Nc2ccccc2Cl)n1	.	.	.	.	40µM
CCN1CCCC1CN(Cc1cc2ccc(C)cc2[nH]c1=O)C(=S)Nc1ccc(OC)cc1OC (stereo not given)	-[15.4 µM]	-	-	-	-
CC1(C)O[C@H]2C[C@@H]3[C@H]4CCC5=CC(=O)C=C[C@]5(C)[C@@]4(F)[C@@H](O)C[C@]3(C)[C@]2(C(=O)CO)O1	.	.	.	.	-
O=S(=O)(c1cccc(NC(=S)N2CCN(c3ccc(F)cc3)CC2)c1)C(F)F	-	-	-	?	-
CCOC(=O)c1sc(NC(=O)c2cccc(S(=O)(=O)N3CCN(C)CC3)c2)cc1C	-	-	-	-	45µM
COCCn1c(=O)c2c(nc(-n3nc(C)cc3C)n2CCCc2ccccc2)n(C)c1=O	.	.	.	.	-
S=c1sscc1-c1ccccc1	-	-	.	-	5.6µM
COc1ccc(Nc2nnc(-c3ccc(O)cc3)c3ccccc23)cc1	-	-	-	25.1µM	?
c1ccc(C(CNCc2cccnc2)N2CCCC2)cc1 (stereo not given)	.	.	.	.	-
Cc1cc2cc(CNC(=S)Nc3ccc(OC(F)F)cc3)ccc2n1C	-	?	-	-	35.5µM
Cn1c(-c2sc3ccccc3c2Cl)n[nH]c1=S	-	-	-	-	14µM
O=C(NC(=S)Nc1cccc(Cl)c1N1CCCCC1)c1ccc2c(c1)OCCO2	-	.	-	-	16µM
CC(=O)C1=CCC(c2cccs2)N(S(=O)(=O)c2ccc(C)cc2)C1 (stereo not given)	.	-	.	.	?
O=C(OCc1cccc(COC(=O)C2=COCCO2)c1)C1=COCCO1	.	.	.	.	-
CC(C)CC(COCc1ccc(Cl)cc1)N1CCN(C(=O)c2cccc(C(F)(F)F)c2)CCC1=O (stereo not given)	?	31.6µM	?	-	?
Cc1cc(C)cc(NC(=O)Nc2ccc3c(c2)N(C)C(=O)CS3)c1	-	-	-	?	-
COC(=O)C1=CC(=O)C=C(OC)[C@@]12Oc1cc(C)cc(OC)c1C2=O	.	.	.	.	4.47µM
SMILES	gsp ag	FUS yeast rescue	Mito fusion act	gsp antag	12-LOX inh
CCc1ccc(OCc2nnc(SCc3c(F)cccc3Cl)n2CC(C)C)cc1	.	.	.	.	-
CC(C)C(C)(C#N)NC(=O)CN1CCCC1 (stereo not given)	.	.	.	.	-
CCC(C(=O)Nc1ccc(C)c(OCc2cc(=O)n3ccc(C)cc3n2)c1)c1ccccc1 (stereo not given)	.	.	.	.	-
CNC(=O)CCn1ncc2cc(OCc3ccccc3-c3ccccc3COC)ccc21	.	.	.	.	-
O=C(Nc1ccccc1)c1ccc(F)c(S(=O)(=O)N2CCOCC2)c1	-	-	-	-	-
Cc1cc(C)cc(NC(=O)C2C3C=CC4(O3)C2C(=O)N(CCCN2CCCC2)C4C(=O)NC2CCCC(C)C2C)c1 (stereo not given)	-[15.4 µM]	-	-	-	-
O=C(Nc1cc(S(=O)(=O)N2CCOCC2)ccc1N1CCCCC1)c1ccc(Cl)cc1	-	-	-	?	?
CCCOC(=O)c1ccc(NC(=O)c2ccc(Br)o2)cc1	-	-	22µM	-	-
CC(C)C[C@H]1CNC(=S)N1C[C@H]1CCCN1C[C@H](CC(C)C)N1C[C@H](CC(C)C)N(CCc2ccccc2)C1=S	.	-	.	.	?
Cc1ccc(NS(=O)(=O)c2cc([N+](=O)[O-])ccc2NN)c(C)c1	.	.	.	.	39.8µM
O=C(Nc1ccc(Cl)cc1C(F)(F)F)c1cc(I)ccc1Cl	.	.	.	.	-
CC[n+]1ccccc1/C=C1\Sc2ccc(C)cc2N1C	-	-	-	?	39.8µM
Cn1c(-c2cccc(Br)c2)cnc1NCc1ccccc1O	-	-	-	-	14µM
CCOC(=O)c1cnc(-n2nc(C)cc2C)nc1NCCc1ccccc1	-	.	-	-	45µM
C/C(=N\NC(=S)NCc1ccccc1)c1ccc(Cl)s1	-[15.4 µM]	-	-	-	?
COc1ccc(NC(=O)CSc2ncnc3ccccc23)c(OC)c1	.	.	.	.	-
O=C(Nc1ccccc1)N[C@H]1[C@H](O)[C@@H](N2CCN(c3ccccc3)CC2)[C@@H]2OC[C@H]1O2	.	.	.	.	112µM
COC(=O)CCN(C)CCC(=O)OC	-	-	-	50µM	-
Cc1nc(Nc2c(Cl)cccc2Cl)sc1C(=O)Nc1ccccc1	-[15.4 µM]	-	17.8µM	-	?
CC(C)NC(=O)CN1CCN(c2nccc(N3CCC(O)CC3)n2)CC1	.	.	.	.	-
Cc1cc(C)c2oc(C(=O)N(Cc3ccco3)c3ccccn3)cc(=O)c2c1	.	.	.	.	-
NC(=O)c1ccccc1OCc1coc(-c2ccccc2)n1	.	.	.	.	-
CCN1C(=O)[C@H]2[C@@H](c3ccc(-c4ccc(OC)cc4)cc3)N3CCC[C@@]3(C(=O)OC)[C@H]2C1=O	.	28µM	-	-	?
CC(C)(C)c1cc(N)c(O)c(Cl)c1	.	.	.	.	18µM
COc1ccc(CCCNC(=O)c2ccc(N3CCC(N(C)C)C3)nc2)cc1 (stereo not given)	.	.	.	.	-
SMILES	gsp ag	FUS yeast rescue	Mito fusion act	gsp antag	12-LOX inh
O=C(NC(=S)Nc1ccc2c(c1)OCCO2)c1cccc2ccccc12	-	-	-	-	16µM
S=c1[nH]nc(-c2ccc(Cl)cc2Cl)n1-c1ccc(Cl)cc1	-	-	-	-	12.6µM
Cc1cc(Cl)ccc1OC(C)C(=O)Nc1ccc(C(=O)Nc2ccccc2C(=O)O)cc1 (stereo not given)	-	?	-	32µM	50µM
CC(C)C(=O)N1CCN(S(=O)(=O)c2ccc3ccccc3c2)CC1	-[15.4 µM]	-	-	-	-
O=S(=O)(Nc1cc2nc3ccccc3nc2n1Cc1ccccc1)c1ccc(Cl)cc1	?	.	-	-	45µM
CCN(CC)S(=O)(=O)c1cc([N+](=O)[O-])ccc1NNC(=O)Nc1ccc(F)cc1	-	-	-	50.1µM	?
CS(=O)(=O)c1ccc(OCC2(CNC3CCC3)C[C@@H](O)[C@@H](O)C2)cc1 (stereo not given in full)	.	.	.	.	-
CC1(C)O[C@@H]2C[C@H]3[C@@H]4CCC5=CC(=O)C=C[C@]5(C)[C@@]4(F)[C@@H](O)C[C@]3(C)[C@]2(C(=O)CO)O1	.	-	13µM	-	-
CCOC(=O)CSc1cc(=O)n(CC)c2ccccc12	?	-	-	?	-
COc1ccc(-n2c(C)cc(C(=O)CSc3ccc(NC(C)=O)cc3)c2C)cc1	-	-	15.8µM	-	-
O=C(Nc1cccc(Cl)c1)OCc1cnc(Cl)s1	-	-	-	-	25µM
Cc1ccc(-c2cc(C(=O)N3CCCCC3)c3cc(Br)ccc3n2)o1	.	.	.	.	8.91µM
O=C(O)C1=C[C@H](c2ccc(Br)cc2)C[C@H](OCCCCO)O1	.	-	-	-	35.5µM
CC(C)CCn1nc(C(=O)Nc2nccs2)c2ccccc2c1=O	.	.	.	.	-

Screening results from PubChem.
